# Most compounds without a hit are left out; they make up all but 0.9% or so of the library.
# PPARg SRC-1 ag = promotes SRC-1 coactivator recruitment by human PPARgamma | P37231 | PPARgamma-SRC-1 coactivator recruitment biochemical assay | activation, % at 8 µM | actives 0.41% (n = 200,000); in the data active = activation above about 19%;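 also: 0% = DMSO and 100% = reference agonist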
# SRC1 TRFRET art = counter-screen for PPARgamma SRC-1 recruitment agonists: TR-FRET artefact | TR-FRET detection artefact counter-screen, emission ratio; stronger effect = higher value | TR-FRET ratio at 8 µM | actives 0.34% (n = 99,000); in the data active = TR-FRET ratio above about 2300
# SRC3 TRFRET art = TR-FRET artefact, counter-screen to PPARgamma/SRC-3 agonist assay; PPARgamma/SRC-3 format; stronger effect = higher value; TR-FRET ratio at 8 µM; actives 0.39% (n = 99,000); AID 1048; in the data active = TR-FRET ratio above about 2000
# PPARg SRC-3 ag = promotes SRC-3 coactivator recruitment by human PPARgamma. P37231. biochemical PPARgamma/SRC-3 coactivator recruitment assay. activation, % at 8 µM. actives 0.26% (n = 200,000); in the data active = activation above about 23%;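 also: 0% = DMSO and 100% = reference agonist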
# TR-FRET SRC-2 ct = flags TR-FRET format artefacts in PPARgamma SRC-2 recruitment agonist screen. TR-FRET artefact counter-screen; stronger effect = higher value. TR-FRET ratio at 8 µM. actives 0.4% (n = 200,000). AID 1049; in the data active = TR-FRET ratio above about 2000
# PPARg SRC-2 ag = agonists of SRC-2 recruitment by human PPARgamma | PPARgamma LBD-SRC-2 recruitment, biochemical | AID 1032 | activation, % at 8 µM | actives 0.34% (n = 200,000);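 also: 0% = vehicle and 100% = reference agonist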
# PPARg SRC2 ag = confirmation of agonists of SRC-2 recruitment by human PPARgamma; shares compounds with PPARg SRC-3 ag; biochemical SRC-2 recruitment by PPARgamma; activation, % at 8 µM; actives 52% (n = 790); AID 1297;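 also: 0% = vehicle alone and 100% = reference agonist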
# PPARg SRC1 ag = confirmation of agonists of SRC-1 recruitment by human PPARgamma; activation, % at 8 µM; actives 43% (n = 790); shares compounds with PPARg SRC-3 ag; AID 1300; PPARgamma–SRC-1 coactivator recruitment biochemical assay; in the data active = activation above about 20%;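 also: 0% = vehicle wells and 100% = reference agonist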
# PPARg SRC3 conf = human PPARgamma SRC-3 recruitment agonism, confirmation. shares compounds with PPARg SRC-3 ag. biochemical PPARgamma-SRC-3 coactivator recruitment, agonist mode. activation, % at 8 µM. actives 29% (n = 790); in the data active = activation above about 24%;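 also: 0% = vehicle wells and 100% = reference agonist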
# Starred values were filed as active, the others as inactive; · = not tested or not shown. Rule as the data show it, unless noted: active = activation above about 22%; inactive = the rest.
SMILES,PPARg SRC-1 ag,SRC1 TRFRET art,SRC3 TRFRET art,PPARg SRC-3 ag,TR-FRET SRC-2 ct,PPARg SRC-2 ag,PPARg SRC2 ag,PPARg SRC1 ag,PPARg SRC3 conf
COc1ccc(N2CCN(C(=O)c3ccc(Cn4c(=S)[nH]c5ccc(N6CCOCC6)cc5c4=O)cc3)CC2)cc1,4,1727,1821,8,1719,0,·,·,·
CCN(CC)CCCN1C(=O)C(O)=C(C(=O)c2cc3ccccc3o2)C1c1ccccn1 (stereo not drawn),43*,·,·,62*,2586*,48*,40*,30*,27*
O=C(COC(=O)/C=C/c1ccccc1[N+](=O)[O-])NCC(F)(F)F,3,1952,1818,7,1425,13,·,·,·
Nc1nc(-c2c[nH]c3ccccc23)cs1,20*,·,·,36*,1857,13,22*,12,13
COC(=O)N/N=C/c1sc(N2CCCCC2)nc1-c1cccs1,2,1698,1571,7,1502,14,·,·,·
O=C1c2ccccc2C(=O)N1c1cccc(-c2csc(Nc3ccc4c(c3)OCO4)n2)c1,19,2024,1746,12,1630,26*,14,12,8
O=C(O)CSc1c2c(nc3cc(C(=O)N4CCCC4)ccc13)CCCC2,0,1966,1613,2,1578,9,·,·,·
COc1ccc2sc3c(=O)[nH]c4ccccc4c3c2c1,145*,·,·,8,1611,1,·,·,·
COc1ccccc1NC(=O)COC(=O)C1CC1,-2,1976,1781,4,1747,3,·,·,·
O=C(NCCC1=CCCCC1)Nc1ccc2nsnc2c1,28*,2164,1916,12,1887,27*,16,13,10
Cc1cc(C)nc(-n2nc(C)cc2NC(=O)CN2CCCC(C)C2)n1 (stereo not drawn),20*,·,·,13,1531,15,4,4,2
COc1cc(C(=O)N/N=c2/sc3ccccc3n2C)cc(OC)c1OC,-3,1686,1477,0,1548,0,·,·,·
O=C(Nc1cc(SCC(O)CO)cc([N+](=O)[O-])c1)c1ccc(-n2cnnn2)cc1 (stereo not drawn),62*,1703,1435,28*,1611,59*,10,3,3
CCCCn1c(=S)[nH]c2ccc(N3CCOCC3)cc2c1=O,-3,1816,1807,3,1492,14,·,·,·
CC(C)CNC(=O)CN(c1cccc(Cl)c1)S(C)(=O)=O,2,1965,1626,0,1467,3,·,·,·
NS(=O)(=O)c1ccc(-c2ccc(/C=C3\C(=O)Nc4cc(Cl)ccc43)o2)cc1,27*,1718,1999,16,1867,16,31*,16,18
Clc1ccc(-c2ccnc(-n3cccc3)n2)s1,0,1910,1708,6,1522,7,·,·,·
C=CCOc1cccc(C2C(C(=O)c3ccc(C)o3)=C(O)C(=O)N2c2nccs2)c1 (stereo not drawn),24*,·,·,23,2025*,32*,2,-1,3
CCOC(=O)Cc1csc(NC(=O)/C=C/c2ccc(OC)cc2)n1,-3,1908,1910,6,1547,1,·,·,·
CC(=O)C1=C(C)Nc2ncnn2C1c1ccc(Cl)cc1 (stereo not drawn),-4,·,·,-7,1370,0,·,·,·
Cc1cc(N/N=C/c2ccc([N+](=O)[O-])o2)nc2ccccc12,11,1831,2083*,9,1789,10,·,·,·
CCN(C(=O)COC(=O)c1ccc(N2C(=O)c3ccccc3C2=O)cc1)C1CCS(=O)(=O)C1 (stereo not drawn),12,1664,1643,3,1637,-4,·,·,·
COc1ccc(C2=NN(C(N)=S)C(c3ccccc3)C2)cc1 (stereo not drawn),57*,3172*,3054*,29*,2602*,53*,59*,48*,41*
CCc1nnc(NS(=O)(=O)c2ccc(N/C=C\C(=O)c3cccc4ccccc34)cc2)s1,23*,1902,1728,48*,1761,24*,23*,22*,41*
Cc1nc2ccc3nc(NC(=O)c4ccc5c(c4)OCCO5)sc3c2s1,117*,·,·,157*,2067*,17,92*,71*,58*
SMILES,PPARg SRC-1 ag,SRC1 TRFRET art,SRC3 TRFRET art,PPARg SRC-3 ag,TR-FRET SRC-2 ct,PPARg SRC-2 ag,PPARg SRC2 ag,PPARg SRC1 ag,PPARg SRC3 conf
Fc1ccccc1CSc1ncnc2c1oc1ccccc12,46*,·,·,51*,2035*,19,49*,38*,32*
CCOc1cccc2cc(C(=O)NCCC3=CCCCC3)c(=O)oc12,13,1796,1656,1,1535,8,·,·,·
CN1CCC/C1=C/C=C1\SC(=S)NC1=O,14,2166,1794,11,1675,24*,1,3,3
COc1ccc2c(c1)c(=O)oc1cc(O)ccc12,-2,1714,1675,3,1582,5,·,·,·
CN(Cc1ccccc1)C(=O)CSc1cc(=O)n(C)c2ccccc12,46*,3203*,2514*,31*,2656*,17,32*,22*,24*
Cc1onc(-c2c(Cl)cccc2Cl)c1C(=O)c1c[nH]c(C(=O)NCC2CCCO2)c1 (stereo not drawn),-4,1907,1578,-3,1539,0,·,·,·
S=C(Nc1ccccc1Cl)N(Cc1ccccc1)Cc1cccnc1,3,2150,1646,4,1620,6,·,·,·
COc1cc(/C=C/C(=O)Nc2nc3ccc(S(=O)(=O)NC(C)C)cc3s2)cc(OC)c1OC,14,1944,1648,1,1783,23*,2,-1,-1
C(=N\Nc1nc2ccccc2[nH]1)/c1ccncc1,16,1761,1586,9,1937,11,·,·,·
Cc1ccc(-c2nc(CN(Cc3c(C)nn(C)c3C)C(C)C)c(C)o2)o1,4,1793,1722,5,1653,4,·,·,·
CCCC1CCC(C(=O)Nn2c(C)nc3ccccc3c2=O)CC1 (stereo not drawn),5,·,·,3,1484,-3,·,·,·
Cn1c(=O)cc(SCC(=O)N2CCCC2)c2ccccc21,30*,2601*,2626*,20,2431*,35*,37*,24*,26*
CCN(CC)C(=O)c1sc2[nH]c(=S)n(-c3ccccc3)c(=O)c2c1C,13,·,·,9,1795,27*,10,7,8
COc1cc2c(cc1OC)CN(CC(=O)NC(=O)NC1CCCCC1)CC2,0,1639,1580,5,1516,-3,·,·,·
CC(C(=O)NCCN1CCOCC1)(c1ccccc1)c1ccccc1,7,1837,1655,0,1771,0,·,·,·

# Assay outcomes: PubChem, The Scripps Research Institute Molecular Screening Center
